According to paper PMC5540273 (PLoS ONE, 2017):

Assays:
Details in all cases: concentration: 1 μM, replicates: in singlicate; n = 1
[1] = test system: PIK3CG
[2] = test system: T1, PIK4CB
T1 construct: gene PI4KB

[3] = test system: PIKFYVE
[4] = test system: PIM1
[5] = test system: PIM2
[6] = test system: PIM3
[7] = test system: PIP5K1A
[8] = test system: PIP5K1C
[9] = test system: PIP5K2B
[10] = test system: T2, PIP5K2C
T2 construct: gene PIP4K2C

[11] = test system: T3, PKAC-alpha
T3 construct: gene PRKACA

[12] = test system: T4, PKAC-beta
T4 construct: gene PRKACB

[13] = test system: PKMYT1
[14] = test system: PKN1
[15] = test system: PKN2
[16] = test system: PLK1
[17] = test system: PLK2
[18] = test system: PLK3
[19] = test system: PLK4
[20] = test system: PRKCD
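Further: KINOMEscan kinase panel screen.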

COc1cc(Nc2ccnc3ccc(C(F)(F)F)cc23)cc(OC)c1OC [GW577382]
%Inh [1]: 0% | %Inh [2]: 0% | %Inh [3]: 0% | %Inh [4]: 2% | %Inh [5]: 0% | %Inh [6]: 0% | %Inh [7]: 0% | %Inh [8]: 54% | %Inh [9]: 10% | %Inh [10]: 50% | %Inh [11]: 14% | %Inh [12]: 4% | %Inh [13]: 6% | %Inh [14]: 0% | %Inh [15]: 0% | %Inh [16]: 12% | %Inh [17]: 0% | %Inh [18]: 0% | %Inh [19]: 50% | %Inh [20]: 15%

COc1cc2ncn(-c3cc(OCc4ccncc4Br)c(C(N)=O)s3)c2cc1OC [GW854278]
%Inh [1]: 55% | %Inh [2]: 23% | %Inh [3]: 17% | %Inh [4]: 0% | %Inh [5]: 0% | %Inh [6]: 2% | %Inh [7]: 0% | %Inh [8]: 86% | %Inh [9]: 41% | %Inh [10]: 81% | %Inh [11]: 0% | %Inh [12]: 0% | %Inh [13]: 0% | %Inh [14]: 10% | %Inh [15]: 0% | %Inh [16]: 99.9% | %Inh [17]: 99.7% | %Inh [18]: 99.2% | %Inh [19]: 4% | %Inh [20]: 7%

Nc1n[nH]c2ncc(-c3ccccc3)cc12 [SB-517081]
%Inh [1]: 0% | %Inh [2]: 0% | %Inh [3]: 0% | %Inh [4]: 12% | %Inh [5]: 0% | %Inh [6]: 0% | %Inh [7]: 0% | %Inh [8]: 38% | %Inh [9]: 9% | %Inh [10]: 23% | %Inh [11]: 0% | %Inh [12]: 0% | %Inh [13]: 2% | %Inh [14]: 0% | %Inh [15]: 0% | %Inh [16]: 0% | %Inh [17]: 11% | %Inh [18]: 0% | %Inh [19]: 15% | %Inh [20]: 0%

Cc1cccc(-c2nc(Nc3ccc4c(cnn4C)c3)c3ccccc3n2)n1 [GW876731]
%Inh [1]: 0% | %Inh [2]: 26% | %Inh [3]: 91.5% | %Inh [4]: 8% | %Inh [5]: 1% | %Inh [6]: 21% | %Inh [7]: 0% | %Inh [8]: 0% | %Inh [9]: 0% | %Inh [10]: 0% | %Inh [11]: 0% | %Inh [12]: 14% | %Inh [13]: 4% | %Inh [14]: 55% | %Inh [15]: 33% | %Inh [16]: 7% | %Inh [17]: 0% | %Inh [18]: 0% | %Inh [19]: 13% | %Inh [20]: 5%

O=c1cc(N2CCOCC2)nc2n(Cc3ccc(F)c(Cl)c3)ccn12 [GSK2297099]
%Inh [1]: 23% | %Inh [2]: 20% | %Inh [3]: 0% | %Inh [4]: 11% | %Inh [5]: 0% | %Inh [6]: 19% | %Inh [7]: 0% | %Inh [8]: 0% | %Inh [9]: 0% | %Inh [10]: 0% | %Inh [11]: 0% | %Inh [12]: 0% | %Inh [13]: 10% | %Inh [14]: 11% | %Inh [15]: 0% | %Inh [16]: 54% | %Inh [17]: 0% | %Inh [18]: 6% | %Inh [19]: 0% | %Inh [20]: 0%

CCc1ccc(-c2ccc3c(c2)-c2nn(C)cc2S(=O)(=O)N3C)cc1
%Inh [1]: 0% | %Inh [2]: 0% | %Inh [3]: 16% | %Inh [4]: 0% | %Inh [5]: 12% | %Inh [6]: 0% | %Inh [7]: 0% | %Inh [8]: 35% | %Inh [9]: 0% | %Inh [10]: 9% | %Inh [11]: 0% | %Inh [12]: 0% | %Inh [13]: 0% | %Inh [14]: 0% | %Inh [15]: 0% | %Inh [16]: 8% | %Inh [17]: 0% | %Inh [18]: 56% | %Inh [19]: 0% | %Inh [20]: 14%

Cc1ccc(-c2ccc3c(ccc4sc5c(c43)NC[C@@H](C)N=C5N(C)C)n2)cn1
%Inh [1]: 0% | %Inh [2]: 0% | %Inh [3]: 42% | %Inh [4]: 0% | %Inh [5]: 0% | %Inh [6]: 0% | %Inh [7]: 0% | %Inh [8]: 0% | %Inh [9]: 0% | %Inh [10]: 0% | %Inh [11]: 0% | %Inh [12]: 0% | %Inh [13]: 0% | %Inh [14]: 0% | %Inh [15]: 0% | %Inh [16]: 0% | %Inh [17]: 0% | %Inh [18]: 0% | %Inh [19]: 0% | %Inh [20]: 0%

Cn1c(=O)c(F)c(Nc2ccc(I)cc2F)c2c(=O)n(OC[C@H](O)CO)cnc21
%Inh [1]: 0% | %Inh [2]: 0% | %Inh [3]: 6% | %Inh [4]: 5% | %Inh [5]: 13% | %Inh [6]: 0% | %Inh [7]: 11% | %Inh [8]: 22% | %Inh [9]: 9% | %Inh [10]: 12% | %Inh [11]: 10% | %Inh [12]: 35% | %Inh [13]: 0% | %Inh [14]: 0% | %Inh [15]: 0% | %Inh [16]: 14% | %Inh [17]: 0% | %Inh [18]: 0% | %Inh [19]: 4% | %Inh [20]: 4%

CCS(=O)(=O)c1ccc(OC)c(Nc2ncc(-c3ccc(F)cc3)o2)c1.Cl [GW591947]
%Inh [1]: 0% | %Inh [2]: 0% | %Inh [3]: 0% | %Inh [4]: 0% | %Inh [5]: 0% | %Inh [6]: 0% | %Inh [7]: 0% | %Inh [8]: 23% | %Inh [9]: 3% | %Inh [10]: 2% | %Inh [11]: 0% | %Inh [12]: 14% | %Inh [13]: 7% | %Inh [14]: 0% | %Inh [15]: 15% | %Inh [16]: 0% | %Inh [17]: 0% | %Inh [18]: 0% | %Inh [19]: 0% | %Inh [20]: 2%

Cc1cc(Nc2nc(-c3cccc(C)n3)nc3ccccc23)ccn1 [GW872411]
%Inh [1]: 0% | %Inh [2]: 0% | %Inh [3]: 53% | %Inh [4]: 0% | %Inh [5]: 0% | %Inh [6]: 0% | %Inh [7]: 2% | %Inh [8]: 0% | %Inh [9]: 0% | %Inh [10]: 0% | %Inh [11]: 0% | %Inh [12]: 0% | %Inh [13]: 24% | %Inh [14]: 0% | %Inh [15]: 0% | %Inh [16]: 0% | %Inh [17]: 0% | %Inh [18]: 1% | %Inh [19]: 0% | %Inh [20]: 8%
